Source: PubChem BioAssay (The Scripps Research Institute Molecular Screening Center)
In the library only some 4.1% were active in any assay of this set; here they are far more common.
DAX1 inh-1: inhibitors of human orphan nuclear receptor DAX1 (NR0B1); actives 0.99% (n = 340,000); P51843; HEK293 Gal4-DAX1 luciferase reporter, luminescence; inhibition, % at 6.75 µM;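 active means inhibition above the mean over all tested compounds plus 3 SD, cut at about 4.2% in these data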;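 further: 0% = DAX1-transfected cells with DMSO and 100% = empty-vector control cells with DMSO; inhibition shows as a rise in luminescence from relieved DAX1 repression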
Target sequence (P51843 207-470 limits assumed): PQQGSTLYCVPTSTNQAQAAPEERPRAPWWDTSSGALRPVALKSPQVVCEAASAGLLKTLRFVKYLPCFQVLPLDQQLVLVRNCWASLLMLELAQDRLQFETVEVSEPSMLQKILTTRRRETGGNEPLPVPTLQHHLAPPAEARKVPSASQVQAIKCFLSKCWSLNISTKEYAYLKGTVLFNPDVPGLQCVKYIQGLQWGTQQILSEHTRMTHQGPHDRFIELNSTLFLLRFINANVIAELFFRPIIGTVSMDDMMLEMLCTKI
hgDAF12 agonist: hgDAF-12 agonism, primary luciferase screen; HEK293 GAL4-hgDAF12 UAS-luciferase reporter, agonist luminescence; normalized to butyrate control; actives 1.8% (n = 370,000); AID 687014; activation, % at 6.8 µM;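 active means activation above a cutoff set at the mean of all screened compounds plus 3 SD, cut at about 10% in these data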;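 further: 0% = DMSO wells and 100% = sodium butyrate wells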
DAX1 inh-2: DAX1 (NR0B1) inhibition, primary screen; HEK293T StAR-luciferase reporter, SF-1/DAX-1 repression relief; inhibition, % at 6.8 µM; actives 1.1% (n = 370,000); AID 652010;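 active means inhibition above the mean over all tested compounds plus 3 SD, cut at about 3.6% in these data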;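 further: 0% = DAX-1 cells with DMSO and 100% = cells lacking DAX-1 with DMSO; higher inhibition means more luminescence from relief of DAX-1 repression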
hcDAF-12 act: activators of H. contortus DAF-12 nuclear receptor | HEK293 hcDAF-12 lit1-tk-luc reporter, luminescence; 0% DMSO, 100% Δ7-dafachronic acid | activation, % at 6.8 µM | actives 1.4% (n = 370,000) | AID 652067;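 active means activation above the mean of all tested compounds plus 3 SD, cut at about 5.5% in these data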;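 further: 100% = response to 3 µM Δ7-dafachronic acid high control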
ssDAF-12 act: activators of S. stercoralis DAF-12 nuclear receptor; HEK293 ssDAF-12/GRIP1 lit1-tk-luc reporter, luminescence; % of 3 µM dafachronic acid response; activation, % at 6.8 µM; actives 1% (n = 370,000); AID 652126;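 active means activation above the mean over all tested compounds plus 3 SD, cut at about 0.9% in these data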;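 further: 0% = DMSO-only wells and 100% = 3 µM delta7-dafachronic acid wells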
* hit, by the source's call; x = not tested or not shown; ! = not confirmed by another sample.

SMILES | DAX1 inh-1 | hgDAF12 agonist | DAX1 inh-2 | hcDAF-12 act | ssDAF-12 act
COC(=O)C(C)N1C(=O)S/C(=C\c2cc(C)n(-c3ccccn3)c2C)C1=O (stereo not drawn) | 0 | 11* | 1 | 0 | 0
CCOC(=O)c1ccc(NC(=O)c2cc3ccccc3o2)cc1 | 0 | 9 | 0 | -1 | -1
O=C(NNC(=O)C1CC=CCC1)c1cccc(Br)c1 (stereo not drawn) | 4.6* | 2 | 0 | 1 | -2
O=[N+]([O-])c1ccc(COc2ccc(CN3CCCCC3)cc2)cc1 | 0 | 8 | 2 | 1 | -1
Cn1c(=O)c2ncn(C)c2n(C)c1=O | 1 | -4 | 0 | -2 | -1
O=C(NCC(=O)N1CCCCCC1)c1ccc(Br)cc1 | 4.4* | 2 | 0 | 0 | -1
O=C(O)c1ccccc1SCC(=O)N1CCc2ccccc21 | -1 | 3 | 1 | 2 | 7.6*
O=C(Nc1ccc2[nH]ncc2c1)c1ccccc1Br | 1 | 12* | 2 | 4 | -1
NC(=O)C1CCN(c2ccnc(Cl)n2)CC1 | x | -1 | x | -2 | -1
CC(C)CN1C(=O)C[C@@]2(C(=O)N(C)c3ccc(NC(=O)C(F)(F)F)cc32)C1c1ccccc1 (stereo partly drawn) | x | 3 | 0 | -2 | -1
C/C(Cn1cnc([N+](=O)[O-])n1)=N\NC(=O)c1ccccc1F | 1 | 11* | 1 | 1 | 1
CCCCCC(=O)NC1CCCCN(Cc2ccc(Cl)cc2)C1=O (stereo not drawn) | x | 1 | -1 | -2 | -1
COc1ccc(CN(C(=O)c2cccs2)c2ccccc2)cc1 | 0 | -1 | -1 | 1 | -2
Cc1ccc(OCC(=O)N2CCCc3ccccc32)cc1 | 1 | 2 | 0 | 0 | -1
CCOc1c2ccc(C(=O)NCCc3cccs3)cc2nn1CC | 2 | 12* | 3 | 3 | 0
Cc1cc(-n2c(C)cc(C(=O)CN3C(=O)NC4(CCCC4)C3=O)c2C)no1 | 5.9* | 2 | 0 | 0 | -2
O=C(COc1ccc2c(c1)OCO2)Nc1ccc(Cl)cn1 | 1 | 9 | 1 | 2 | -1
CCC[C@H]1[C@@H](N(C)CC2CCCCC2)CC[C@@]23CCCN2C(=O)CCC[C@@H]13 | x | -2 | x | 0 | -1
O=C1c2ccccc2NC(c2ccccn2)N1c1ccc(Cl)cc1 (stereo not drawn) | 2 | 8 | 0 | 6.2* | -1
Cc1c[nH]c2ccccc12 | 0 | x | x | x | x
O=C(Nc1nnc(-c2ccc(F)cc2)s1)C1CCN(S(=O)(=O)c2ccc(Cl)cc2)CC1 | 1 | 0 | 1 | -1 | 0
Nc1nc(=O)n(C2OC(CO)C(O)C2O)cc1F (stereo not drawn) | x | -6 | -4 | -2 | -2
O=C(CSc1nnc(-c2ccc(F)cc2)o1)NC1CCCCC1 | 1 | -1 | 1 | -2 | -2
COC(=O)[C@]12C[C@H](CC(=O)NCc3cccc4ccccc34)C(=O)N(CCC3=CCCCC3)C1=C[C@H](C1CCCC1)O[C@@H]2C | x | 2 | -1 | 2 | -1
Clc1cccc(-c2csc(Nc3cccnc3)n2)c1 | 1 | 5 | 0 | 5.8* | 0
SMILES | DAX1 inh-1 | hgDAF12 agonist | DAX1 inh-2 | hcDAF-12 act | ssDAF-12 act
CC(/C=N/NC(=O)c1cccs1)=C\c1ccco1 | 0 | 12* | 3 | 2 | -1
COc1ccc2nc(/N=C\N(C)C)sc2c1 | 1 | 3 | 1 | 4 | 0
O=S(=O)(c1ccccc1)n1ccc2ccccc21 | 0 | 0 | 0 | 2 | 0
COC(=O)c1ccc(-c2nc3cc(N)ccc3o2)cc1 | -3 | -5 | -1 | -3 | -2
COc1ccc(C(=O)N2C(=S)NC(=O)/C2=C\c2ccc(C)cc2)cc1 | 1 | 12* | 2 | 2 | -1
COC(=O)[C@@]12C[C@@H](CC(=O)NCCC(C)C)C(=O)N(CCc3ccc(OC)c(OC)c3)C1=CCC(C)(C)C2 | x | 0 | 4.4* | -2 | -1
C/C(=N\OC(=O)c1ccc(Br)cc1)c1ccccn1 | 1 | 0 | 0 | 2 | 0.9*
O=C(CCC1CCCN(C(=O)CCCc2ccccc2)C1)N1CCN(c2ccccn2)CC1 (stereo not drawn) | 1 | -1 | -1 | -2 | -2
NC(=O)N=Nc1c2[nH]c3ccccc3nc-2c2ccccc12 | x | -2 | -2 | -1 | -1
O=C(CN1CCc2ccccc21)NC(=O)NCc1ccco1 | 0 | 1 | 0 | 3 | 1.0*
CCOc1cc(NC(=S)NC)c(OCC)cc1NC(=O)c1cccs1 | 5.0* | -3 | 1 | 2 | -1
CCc1nnc(NC(=O)CSc2nnc3c(n2)[nH]c2ccccc23)s1 | 0 | 1 | 0 | -1 | 1.8*
N[C@H](C(=O)Nc1ccc(Cl)cc1C(=O)c1ccc[nH]1)c1ccccc1 | x | 1 | x | 0 | -1
COc1ccc(CNC2CCC23CCC(c2ccccc2)CC3)cc1OC (stereo not drawn) | x | 0 | x | -3 | -1
Cc1ccc(S(=O)(=O)N2CCC(C(=O)Nc3cccnc3)CC2)cc1 | 5.4* | -2 | 0 | 0 | -2
C#CCNC(=O)C[C@H]1C[C@@]2(C(=O)OC)C(=C[C@H](C(C)(C)C)O[C@@H]2C)N(Cc2cccc3ccccc23)C1=O | x | 3 | -1 | -1 | -2
O=C(Nc1cccc2ccccc12)c1ccccc1 | 2 | 10 | 2 | 5.6* | 0
O=C(O)C1Cc2[nH]cnc2C(c2ccccc2O)N1 (stereo not drawn) | 1 | 1 | 0 | 6.0* | 0
COc1ccccc1NC(=O)N(C)C[C@@H]1OCc2cn(nn2)CCCC(=O)N([C@@H](C)CO)C[C@H]1C | 0 | -1 | 1 | 2 | 0.9*
CCOC1CCCc2oc(-c3ccc(OC)cc3)c(C#CCCO)c21 (stereo not drawn) | x | 0 | 0 | -2 | -1
O=C(COC(=O)c1ccc(F)c([N+](=O)[O-])c1)NC(=O)NCc1ccccc1 | 0 | 1 | 2 | -1 | -1
CCC(/C=C1\Sc2ccc(OC)cc2N1CC)=C\c1sc2ccc(OC)cc2[n+]1CCCS(=O)(=O)[O-] | 0 | 0 | 0 | -1 | 5.6*
COc1cccc(N2CCN(C(=O)c3ccc4nc(N5CCC(C)CC5)sc4c3)CC2)c1 | x | 12* | 1 | 1 | -1
Cc1ccc(OCC(=O)NNC(=O)c2ccccc2OCc2c(C)noc2C)cc1 | -1 | 0 | 0 | -3 | -1
CNc1nnc(-c2ccc(OC)cc2)s1 | 5.3* | 11* | 2 | 2 | -1
O=C(CN1CCOc2ccccc21)NC1CC1 | 3 | 2 | 1 | 6.5* | 2.1*
Cn1c(=S)[nH]c2ccccc21 | 4.7* | 0 | 1 | 5.9* | -1
CC1=CC(C)=Nc2ccccc2N1 | 1 | 11* | 3 | 5.6* | 2.1*
